The panel holds about 83,000 compounds, 20% with a hit somewhere; the sample as a whole holds those more often.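 Each cell line was grown in a 96-well plate and treated with one concentration of compound for 48 hours. Values below 10 were considered active.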 Activity calls are given as the source filed them.
Key:
Test in all cases: NCI-60 one-dose screen, 48 h (100 = growth as untreated, 0 = no growth, -100 = all killed)
Settings in all cases: 10 µM
DU-145 prostate = system: DU-145 prostate
K-562 leukemia = system: K-562 leukemia
MALME-3M melanoma = system: MALME-3M melanoma
MDA-MB-231 breast = system: MDA-MB-231 breast
RXF 393 renal = system: RXF 393 renal
SF-268 CNS = system: SF-268 CNS
SF-295 CNS = system: SF-295 CNS
SF-539 CNS = system: SF-539 CNS
UACC-257 melanoma = system: UACC-257 melanoma
M14 melanoma = system: M14 melanoma

Measured: growth

FC(F)(F)c1ccc(-c2cnc(Cl)nc2NCc2cc(C(F)(F)F)cc(C(F)(F)F)c2)cc1
active: MDA-MB-231 breast -28.6% | SF-295 CNS -18.8%
inactive: DU-145 prostate 18.8% | K-562 leukemia 16.3% | MALME-3M melanoma 33.6% | RXF 393 renal 23.3% | SF-268 CNS 25.3% | SF-539 CNS 33.1% | UACC-257 melanoma 38.2% | M14 melanoma 41%

C/C(=N\NC(=S)N1CCCC1)c1ccccn1
active: K-562 leukemia 7.97% | MALME-3M melanoma -8.16% | SF-268 CNS 9.48% | SF-295 CNS -6.83% | SF-539 CNS 4.96% | UACC-257 melanoma -32.4% | M14 melanoma 6.19%
inactive: DU-145 prostate 16.7% | MDA-MB-231 breast 27.9% | RXF 393 renal 21.5%

CCc1c(C(=O)NCc2c(O)ccc3cccc(O)c23)[nH]c(C)c1C(C)=O
inactive: DU-145 prostate 55.1% | K-562 leukemia 16.8% | MALME-3M melanoma 37.4% | MDA-MB-231 breast 48.3% | RXF 393 renal 58.8% | SF-268 CNS 31.1% | SF-295 CNS 11.8% | SF-539 CNS 56.3% | UACC-257 melanoma 35% | M14 melanoma 30.9%

O=c1c2cccc3c(Nc4ccc(Br)cn4)ccc(c32)c2nc3ccccc3n12
inactive: DU-145 prostate 99.4% | K-562 leukemia 101% | MALME-3M melanoma 96.3% | MDA-MB-231 breast 66.2% | RXF 393 renal 99.8% | SF-268 CNS 98.3% | SF-295 CNS 87.1% | SF-539 CNS 89.9% | UACC-257 melanoma 102% | M14 melanoma 96.8%

COc1ccc(Nc2ccnc(N3CCN(c4ccnc5cc(Cl)ccc45)CC3)n2)cc1
active: K-562 leukemia 2.55% | MALME-3M melanoma 5.65% | RXF 393 renal -26.6% | SF-295 CNS -4.17% | SF-539 CNS -31.4% | UACC-257 melanoma -1.27% | M14 melanoma -13.3%
inactive: DU-145 prostate 15.6% | MDA-MB-231 breast 24.8% | SF-268 CNS 30.3%

COc1cc(CSc2nc3ccc(C)cc3c(=O)n2Cc2ccccc2)cc(OC)c1OC
active: DU-145 prostate 9.78% | RXF 393 renal -16.9% | SF-539 CNS -16.4%
inactive: K-562 leukemia 13.8% | MALME-3M melanoma 30.1% | MDA-MB-231 breast 44.4% | SF-268 CNS 51.5% | SF-295 CNS 31% | UACC-257 melanoma 47.4% | M14 melanoma 35.6%

COc1cc(C2CC(=O)Nc3c2c(C)nn3-c2nc3ccccc3[nH]2)cc(OC)c1O (stereo not given)
inactive: DU-145 prostate 96.4% | K-562 leukemia 75.7% | MALME-3M melanoma 47.3% | RXF 393 renal 10.4% | SF-268 CNS 40.1% | SF-539 CNS 72.8% | UACC-257 melanoma 44.4%
active: MDA-MB-231 breast 7.76% | SF-295 CNS -34.2% | M14 melanoma 9.64%

Cc1nc2cc(-n3c(-c4ccc(F)cc4)nc4ccccc4c3=O)ccc2n1Cc1ccccc1
inactive: DU-145 prostate 20.8% | SF-295 CNS 47.1%
active: K-562 leukemia 8.27% | MALME-3M melanoma -45.1% | MDA-MB-231 breast -25.5% | RXF 393 renal -31.3% | SF-268 CNS 8.04% | SF-539 CNS -72.6% | UACC-257 melanoma -18% | M14 melanoma 3.21%

CN1/C(=C\C(I)C(I)C2=[N+](C)c3ccccc3C2(C)C)C(C)(C)c2ccccc21 (stereo not given)
inactive: DU-145 prostate 25.2% | MALME-3M melanoma 10.9% | MDA-MB-231 breast 12.2% | RXF 393 renal 36.3% | SF-268 CNS 24% | SF-539 CNS 18.6% | M14 melanoma 20.3%
active: K-562 leukemia 7.4% | SF-295 CNS -18.2% | UACC-257 melanoma -11.8%

CCCn1c(=O)c2c(nc(-c3cccc(OCCCCl)c3)n2C)n(CCC)c1=O
inactive: DU-145 prostate 61.3% | K-562 leukemia 92.6% | MALME-3M melanoma 62.2% | MDA-MB-231 breast 36.2% | RXF 393 renal 37% | SF-268 CNS 59.9% | SF-295 CNS 15.3% | SF-539 CNS 63% | UACC-257 melanoma 82.1% | M14 melanoma 68.6%

COc1cccc(C(=O)NNc2nc(N3CCOCC3)nc(N3CCN(C(c4ccccc4)c4ccccc4)CC3)n2)c1
inactive: DU-145 prostate 87.2% | K-562 leukemia 63.5% | MALME-3M melanoma 91.7% | MDA-MB-231 breast 86.3% | RXF 393 renal 69.4% | SF-268 CNS 71.5% | SF-295 CNS 87.3% | SF-539 CNS 93.6% | UACC-257 melanoma 90.9% | M14 melanoma 114%

O=C(Nc1cccc(C(F)(F)F)c1)C(Cl)Cl
inactive: DU-145 prostate 98.3% | K-562 leukemia 102% | MALME-3M melanoma 94.7% | MDA-MB-231 breast 127% | RXF 393 renal 104% | SF-268 CNS 99.4% | SF-295 CNS 90.4% | SF-539 CNS 93.8% | UACC-257 melanoma 98% | M14 melanoma 98.8%

COc1ccc(/C(CS(=O)(=O)c2ccccc2)=N\O)cc1
inactive: DU-145 prostate 119% | K-562 leukemia 103% | MALME-3M melanoma 106% | MDA-MB-231 breast 113% | RXF 393 renal 92.1% | SF-268 CNS 115% | SF-295 CNS 88.5% | SF-539 CNS 102% | UACC-257 melanoma 95.8% | M14 melanoma 109%

CC(=O)[C@H]1CC[C@H]2[C@@H]3CC[C@@H]4CC=C(C=O)C[C@]4(C)[C@H]3CC[C@]12C
inactive: DU-145 prostate 98.7% | K-562 leukemia 81.9% | MALME-3M melanoma 96.2% | MDA-MB-231 breast 94.3% | RXF 393 renal 112% | SF-268 CNS 92.4% | SF-295 CNS 93.2% | SF-539 CNS 92.4% | UACC-257 melanoma 96.2% | M14 melanoma 89.2%

CC(=O)O[C@H]1CC[C@@]2(C)[C@@H](CC[C@@H]3[C@@H]2CC[C@]2(C)C=C(C=O)C[C@@H]32)C1
inactive: DU-145 prostate 49.5% | K-562 leukemia 82.3% | MALME-3M melanoma 66.8% | MDA-MB-231 breast 103% | RXF 393 renal 120% | SF-268 CNS 66.6% | SF-295 CNS 97.1% | SF-539 CNS 92.7% | UACC-257 melanoma 98.6% | M14 melanoma 65.3%

S=c1c2ncccc2c(-c2ccccn2)nn1Cc1ccccn1
inactive: DU-145 prostate 111% | K-562 leukemia 95.6% | MALME-3M melanoma 89.6% | MDA-MB-231 breast 112% | RXF 393 renal 114% | SF-268 CNS 108% | SF-295 CNS 96% | SF-539 CNS 99.7% | UACC-257 melanoma 95.6% | M14 melanoma 89.9%

CCOc1ccc(-n2cc(-c3ccc(N(C)C)cc3)[n+]3c2CCCCC3)cc1
active: K-562 leukemia 9.14% | MALME-3M melanoma 2.39% | SF-295 CNS -14.7% | UACC-257 melanoma -12.6%
inactive: DU-145 prostate 25.7% | MDA-MB-231 breast 19.4% | RXF 393 renal 39.7% | SF-268 CNS 29.1% | SF-539 CNS 26.6% | M14 melanoma 10.4%

Cc1ccc(-c2cc(-c3cccc(Nc4ccnc5cc(Cl)ccc45)c3)nc3nc(N)[nH]c(=O)c23)cc1
inactive: DU-145 prostate 105% | K-562 leukemia 28.1% | MALME-3M melanoma 108% | MDA-MB-231 breast 103% | RXF 393 renal 90.9% | SF-268 CNS 91.2% | SF-295 CNS 102% | SF-539 CNS 97.5% | UACC-257 melanoma 102% | M14 melanoma 106%

CCCCCCN=C(N)CCCCCCCCCCC(N)=NCCCCCC
inactive: DU-145 prostate 58.5% | K-562 leukemia 13.5% | MALME-3M melanoma 44.9% | MDA-MB-231 breast 32.1% | RXF 393 renal 35.8% | SF-268 CNS 28.8% | SF-295 CNS 41% | SF-539 CNS 29.3% | UACC-257 melanoma 79.8% | M14 melanoma 23.2%

N#CN1CC[C@H](C(=O)Nc2ncc(-c3ccncc3)s2)C1
active: DU-145 prostate 8.45% | K-562 leukemia 3.89% | MALME-3M melanoma -19.4% | MDA-MB-231 breast 2.16% | RXF 393 renal -58.8% | SF-268 CNS 5.17% | SF-295 CNS 4.53% | SF-539 CNS -20.7% | UACC-257 melanoma -19.4% | M14 melanoma 1.13%

Nc1nc2c(nnn2C2CC(O)C(CO)O2)c(=O)[nH]1 (stereo not given)
inactive: DU-145 prostate 21.8% | K-562 leukemia 40.5% | MALME-3M melanoma 79.5% | MDA-MB-231 breast 58.5% | RXF 393 renal 50.6% | SF-268 CNS 50.2% | SF-295 CNS 56.4% | SF-539 CNS 33.4% | UACC-257 melanoma 77.7% | M14 melanoma 40%

O=C(c1ccccc1)C(Nc1ccccc1)c1ccccc1 (stereo not given)
inactive: DU-145 prostate 100% | K-562 leukemia 90.5% | MALME-3M melanoma 90% | MDA-MB-231 breast 89.7% | RXF 393 renal 103% | SF-268 CNS 93.1% | SF-295 CNS 90.7% | SF-539 CNS 96.7% | UACC-257 melanoma 93.4% | M14 melanoma 97.5%

COc1cc(-c2c(C#N)c(N)n3c(nc4ccccc43)c2C#N)cc(Br)c1OC
active: MALME-3M melanoma 7.41% | RXF 393 renal -9.32%
inactive: DU-145 prostate 39.1% | K-562 leukemia 54.6% | MDA-MB-231 breast 12.6% | SF-268 CNS 64% | SF-295 CNS 66% | SF-539 CNS 41.2% | UACC-257 melanoma 54% | M14 melanoma 76%

CCCCCCCCCCN=C(c1ccc(N(C)C)cc1)c1ccc(N(C)C)cc1
inactive: DU-145 prostate 28.5% | K-562 leukemia 10.1% | MALME-3M melanoma 62% | MDA-MB-231 breast 49.5% | SF-268 CNS 57.5% | SF-295 CNS 14% | SF-539 CNS 10.9% | UACC-257 melanoma 28.3%
active: RXF 393 renal 3.59% | M14 melanoma -18%

O=C1/C(=C/c2ccc(O)cc2)CSc2ccc(Cl)cc21
inactive: DU-145 prostate 102% | K-562 leukemia 64% | MALME-3M melanoma 111% | MDA-MB-231 breast 77.5% | RXF 393 renal 91.1% | SF-268 CNS 93% | SF-295 CNS 91.6% | SF-539 CNS 85.5% | UACC-257 melanoma 100% | M14 melanoma 88.8%

Cc1ccccc1C1=N[C@@H](Cc2ccccc2)C(=O)c2c(nc3ccccn23)N1
inactive: DU-145 prostate 113% | K-562 leukemia 113% | MALME-3M melanoma 109% | MDA-MB-231 breast 104% | RXF 393 renal 105% | SF-268 CNS 104% | SF-295 CNS 96.5% | SF-539 CNS 99.4% | UACC-257 melanoma 87.3% | M14 melanoma 102%

O=C(O)CN1C(=O)C=CC1=O
inactive: DU-145 prostate 104% | K-562 leukemia 96.4% | MALME-3M melanoma 97.7% | MDA-MB-231 breast 107% | RXF 393 renal 98.9% | SF-268 CNS 94.4% | SF-295 CNS 103% | SF-539 CNS 96.2% | UACC-257 melanoma 115% | M14 melanoma 106%

Source: PubChem BioAssay (NCI)
